The values that follow come from ChEMBL document CHEMBL5606460, “ASAP - DENV-2 NS2B-NS3 protease fluorescence single point” (2024).

The term inhibition denotes the relative decrease from the control value, in per cent.

The experiment concerns the target Genome polyprotein (dengue virus type 2) (UniProt P29990).
Where [1] appears, read: Thailand/16681/1984, Concentration 25.0 uM, Number of replicates 1.0.

Out of some 2,000 compounds screened, about 110 (5.5%) showed an effect of 50% or more. This is one part of a sample in which strong results are shown more often than they occur.

Take `Cn1cc(NC(=O)c2ccccc2C(F)(F)F)c(-c2ccc(F)nc2)n1`: the inhibition (Thailand/16681/1984, Concentration 49.5 uM, Number of replicates 2.0, Standard deviation 3.6499634215033607 %) was -3.01%; the inhibition (Thailand/16681/1984, Concentration 99.01 uM, Number of replicates 2.0, Standard deviation 1.5811035342397435 %) is -2.37%; the inhibition (Thailand/16681/1984, Concentration 198.0 uM, Number of replicates 2.0, Standard deviation 0.8634737807980869 %) was -2.26%. `O=Cc1ccc(N2CCC(C(=O)Nc3c(Cl)cncc3Cl)CC2)cc1`: the inhibition under setting [1] turned out to be 12.4%.

`Cc1cc(CO)c2cccc(Cc3cccc(C(=O)NC[C@H](C)O)c3)c2n1`: the inhibition is -6.96% (Thailand/16681/1984, Concentration 49.95 uM, Number of replicates 2.0, Standard deviation 1.3417230059830858 %) and -2.86% (Thailand/16681/1984, Concentration 99.9 uM, Number of replicates 2.0, Standard deviation 0.8544771145149516 %).

Turning to `Cc1cc(CO)c2cccc(Cc3ccccc3C(=O)NCC(N)=O)c2n1`, the inhibition by setting is: (Thailand/16681/1984, Concentration 49.95 uM, Number of replicates 2.0, Standard deviation 0.5253345885233084 %) 1.79%; (Thailand/16681/1984, Concentration 99.9 uM, Number of replicates 2.0, Standard deviation 0.6122918820772879 %) 9.88%. In the case of `Cc1cc(CO)c2cccc(Cc3cccc(C(=O)NCC(N)=O)c3)c2n1`, the inhibition turned out to be 2.44% (Thailand/16681/1984, Concentration 49.95 uM, Number of replicates 2.0, Standard deviation 0.5174294413229081 %) and 17.6% (Thailand/16681/1984, Concentration 99.9 uM, Number of replicates 2.0, Standard deviation 1.3216010889796208 %).

Turning to `Cc1cc(CO)c2cccc(Cc3cccc(C(=O)NCC(=O)O)c3)c2n1`, the inhibition is, setting by setting: (Thailand/16681/1984, Concentration 49.95 uM, Number of replicates 2.0, Standard deviation 0.8336363408632846 %) 63.2%; (Thailand/16681/1984, Concentration 99.9 uM, Number of replicates 2.0, Standard deviation 0.025873444538655716 %) 79.2%. Consider `Cc1cc(CO)c2cccc(Cc3ccccc3C(=O)NC[C@H](C)O)c2n1`, for which the inhibition was -3.03% (Thailand/16681/1984, Concentration 49.95 uM, Number of replicates 2.0, Standard deviation 0.37872955767016525 %) and 0.577% (Thailand/16681/1984, Concentration 99.9 uM, Number of replicates 2.0, Standard deviation 0.20409716758521712 %). Turning to `Cc1cc(CO)c2cccc(Cc3ccccc3C(=O)NCC(=O)O)c2n1`, the inhibition reads like this: (Thailand/16681/1984, Concentration 49.95 uM, Number of replicates 2.0, Standard deviation 0.8422599232434016 %) 38.5%; (Thailand/16681/1984, Concentration 99.9 uM, Number of replicates 2.0, Standard deviation 0.5627042603428867 %) 64.9%. Regarding `O=Cc1ccc(N2CCC(C(=O)N3CCc4ccc([N+](=O)[O-])cc4C3)CC2)cc1`, the inhibition under setting [1] stood at 16.6%. Still for that read-out and setting: next, `O=Cc1ccc(N2CCC(C(=O)NCC3CCC(C(F)(F)F)CC3)CC2)cc1` (stereo not drawn): 12.8%; `Cc1cc(C)nc(CCNC(=O)C2CCN(c3ccc(C=O)cc3)CC2)n1`: 10.6%.

As for `C[C@@H](CNc1cc(Cl)cc(C(=O)NC(C)(C)CO)c1)c1ccc(F)cc1`, the inhibition is -4.87% (Thailand/16681/1984, Concentration 49.5 uM, Number of replicates 2.0, Standard deviation 1.7964155145983758 %) and -8.66% (Thailand/16681/1984, Concentration 99.01 uM, Number of replicates 2.0, Standard deviation 2.367041527999976 %). Turning to `O=Cc1ccc(N2CCC(C(=O)NCc3ccc(Br)cn3)CC2)cc1`, under setting [1], the inhibition is 13.7%.

Take `Cc1cc(CO)c2cccc(NC(=O)[C@@H]3CCCC[C@H]3C(=O)O)c2n1`: the inhibition by setting is: (Thailand/16681/1984, Concentration 49.95 uM, Number of replicates 2.0, Standard deviation 1.6403651221128503 %) 4.53%; (Thailand/16681/1984, Concentration 99.9 uM, Number of replicates 2.0, Standard deviation 0.7343808497949172 %) 11.1%. On to `Cc1cc(CO)c2cccc(NC(=O)C3CCC(N)CC3)c2n1` (stereo not drawn), for which the inhibition (Thailand/16681/1984, Concentration 49.95 uM, Number of replicates 2.0, Standard deviation 0.3430335372049546 %) stood at 80.8% and the inhibition (Thailand/16681/1984, Concentration 99.9 uM, Number of replicates 2.0, Standard deviation 0.009052468710563864 %) amounted to 98.8%.

As to `Cc1cc(CO)c2cccc(NC(=O)[C@@H]3CCCC[C@H]3N)c2n1`, the inhibition (Thailand/16681/1984, Concentration 49.95 uM, Number of replicates 2.0, Standard deviation 4.042326157041073 %) is -9.54%.

On to `Cc1cc(CO)c2cccc(NC(=O)C3CC(N)C3)c2n1` (stereo not drawn), for which the inhibition by setting is: (Thailand/16681/1984, Concentration 49.95 uM, Number of replicates 2.0, Standard deviation 0.3514210972334106 %) 31.4%; (Thailand/16681/1984, Concentration 99.9 uM, Number of replicates 2.0, Standard deviation 0.19619256829384746 %) 78.8%. With `Cc1cc(CO)c2cccc(NC(=O)C3CCN(C)CC3)c2n1`, the inhibition (Thailand/16681/1984, Concentration 99.9 uM, Number of replicates 2.0, Standard deviation 2.5723142976307076 %) worked out at 0.725%. For the compound `Cc1cc(CO)c2cccc(NC(=O)[C@H]3CCNC3)c2n1`, the inhibition is -0.539% (Thailand/16681/1984, Concentration 49.95 uM, Number of replicates 2.0, Standard deviation 1.8979597481282788 %) and 2.99% (Thailand/16681/1984, Concentration 99.9 uM, Number of replicates 2.0, Standard deviation 1.976292784952565 %). Regarding `Cc1cc(CO)c2cccc(NC(=O)C3CNC3)c2n1`, the inhibition (Thailand/16681/1984, Concentration 99.9 uM, Number of replicates 2.0, Standard deviation 1.2849235527062883 %) is -8.19%. Consider `Cc1cc(CO)c2cccc(NC(=O)C3CCC(CN)CC3)c2n1` (stereo not drawn), for which the inhibition is 96% (Thailand/16681/1984, Concentration 49.95 uM, Number of replicates 2.0, Standard deviation 1.7984525560806044 %) and 98.2% (Thailand/16681/1984, Concentration 99.9 uM, Number of replicates 2.0, Standard deviation 0.012834221133749364 %). As to `Cc1cc(CO)c2cccc(NC(=O)CNC3CC3)c2n1`, the inhibition by setting is: (Thailand/16681/1984, Concentration 49.95 uM, Number of replicates 2.0, Standard deviation 1.6119901778213759 %) 15.9%; (Thailand/16681/1984, Concentration 99.9 uM, Number of replicates 2.0, Standard deviation 1.4451149573517064 %) 30.7%.

As for `Cc1cc(CO)c2cccc(NC(=O)[C@@H]3CC(=O)CCN3)c2n1`, the inhibition is, setting by setting: (Thailand/16681/1984, Concentration 49.95 uM, Number of replicates 2.0, Standard deviation 1.684279261738791 %) 1.29%; (Thailand/16681/1984, Concentration 99.9 uM, Number of replicates 2.0, Standard deviation 1.6842793565692 %) -1.57%.

As for `CN(CCc1ccccc1F)C(=O)C1CCN(c2ccc(C=O)cc2)CC1`, under setting [1], the inhibition came out at 13.4%. Still for that read-out and setting: with `O=Cc1ccc(N2CCC(C(=O)Nc3ccc([N+](=O)[O-])c4ccccc34)CC2)cc1` the figure was 13.5%; with `CN(Cc1nc2ccsc2c(=O)[nH]1)C(=O)C1CCN(c2ccc(C=O)cc2)CC1`, 11.8%. The same measure, in the same setting: next, `O=Cc1ccc(N2CCC(C(=O)N[C@H](c3ccccc3)C(F)(F)F)CC2)cc1`: 13.1%.
